# Values of other authors in PubChem BioAssay AID977611.
# The whole screen tested about 3,900 compounds, of which about 3,900 (100%) were called active. Cut-off not given; nearly all actives show Kd up to about 4200 µM. So high a share suggests a set chosen from earlier hits. This is one part of the list. *1 amine or outer side, *2 acyl side, *3 side chain or, on linkers, in order; H or OH if unused. Where a SMILES comes first, the peptide text is derived from it. Square brackets hold non-standard residues; d marks the D form. Peptide text beside a SMILES is read from it. [ ]: non-standard residue; d: D form. X1 = O=C([C@H](Cc1ccc(O[P+](O)(O)O)cc1)N[*:1])[*:2]; Thr(P(OH)3+) = C[C@@H](O[P+](O)(O)O)[C@H](N)C(=O)O; Lys(Me3) = C[N+](C)(C)CCCC[C@H](N)C(=O)O; Orn(CH(NH2)2) = NC(N)NCCC[C@H](N)C(=O)O; ΔPro = O=C(O)[C@@H]1C=CCN1
# Assay: PubChem AID 977611
# Settings: PDB protein-ligand complexes, literature Kd
molecule,measurement,setting,value
C[C@H](N)C(=O)N[C@@H](CCCNC(N)N)C(=O)N[C@H](C(=O)N[C@@H](CCCCN)C(=O)N[C@@H](CCC(N)=O)C(=O)N[C@H](C(=O)N[C@@H](C)C(=O)N[C@@H](CCCNC(N)N)C(=O)N[C@@H](CCCC[N+](C)(C)C)C(=O)N[C@@H](CO)C(=O)O)[C@@H](C)O)[C@@H](C)O,Kd,"protein: Histone-lysine N-methyltransferase NSD3, PDB entry 4gng",290 µM (active)
CC(C)C[C@H](N)C(=O)N[C@@H](C)C(=O)N[C@H](C(=O)N[C@@H](CCCCN)C(=O)N[C@@H](C)C(=O)N[C@@H](C)C(=O)N[C@@H](CCCNC(N)N)C(=O)N[C@@H](CCCC[N+](C)(C)C)C(=O)N[C@@H](CO)C(=O)O)[C@@H](C)O (H-LATKAA[Orn(CH(NH2)2)][Lys(Me3)]S-OH),Kd,"protein: Polycomb protein, PDB entry 1pdq",5 µM (active)
C[C@H](NC(=O)[C@@H](NC(=O)[C@H](CCC(N)=O)NC(=O)[C@H](CCCCN)NC(=O)[C@@H](N)[C@@H](C)O)[C@@H](C)O)C(=O)N[C@@H](CCCNC(N)N)C(=O)N[C@@H](CCCC[N+](C)(C)C)C(=O)N[C@@H](CO)C(=O)O (H-TKQTA[Orn(CH(NH2)2)][Lys(Me3)]S-OH),Kd,"protein: SHH1 SAWADEE, PDB entry 4iur",2.63 µM (active)
C[C@H](N)C(=O)N[C@@H](CCCNC(N)N)C(=O)N[C@H](C(=O)N[C@@H](CCCC[N+](C)(C)C)C(=O)N[C@@H](CCC(N)=O)C(=O)N[C@H](C(=O)N[C@@H](C)C(=O)N[C@@H](CCCNC(N)N)C(=O)N[C@@H](CCCCN)C(=O)N[C@@H](CO)C(=O)N[C@H](C=O)[C@@H](C)O)[C@@H](C)O)[C@@H](C)O,Kd,"protein: Inhibitor of growth protein 4( ING4) PHD domain, PDB entry 2pnx",7.9 µM (active)
C[C@H](NC(=O)[C@@H](NC(=O)[C@H](CCC(N)=O)NC(=O)[C@@H](N)CCCCN)[C@@H](C)O)C(=O)N[C@@H](CCCNC(N)N)C(=O)N[C@@H](CCCC[N+](C)(C)C)C(=O)N[C@@H](CO)C(=O)O (H-KQTA[Orn(CH(NH2)2)][Lys(Me3)]S-OH),Kd,"protein: Chromo domain-containing protein 1, Chp1, PDB entry 3g7l",0.19 µM (active)
N[C@@H]1[C@@H](O)[C@H](O[C@@H]2O[C@H](CO)[C@@H](O[C@@H]3O[C@H](CO)[C@@H](O[C@@H]4O[C@H](CO)[C@@H](O[C@@H]5O[C@H](CO)[C@@H](O)[C@H](O)[C@H]5N)[C@H](O)[C@H]4N)[C@H](O)[C@H]3N)[C@H](O)[C@H]2N)[C@@H](CO)O[C@H]1O,Kd,"protein: Ostrinia furnacalis Group I chitinase catalytic domain, PDB entry 3wqv",6.2 µM (active)
N[C@H]1[C@H](O[C@H]2[C@H](O)[C@@H](N)[C@H](O[C@H]3[C@H](O)[C@@H](N)[C@H](O[C@H]4[C@H](O)[C@@H](N)[C@H](O[C@H]5[C@H](O)[C@@H](N)C(=O)O[C@@H]5CO)O[C@@H]4CO)O[C@@H]3CO)O[C@@H]2CO)O[C@H](CO)[C@@H](O)[C@@H]1O,Kd,"protein: Ostrinia furnacalis Group I chitinase catalytic domain, PDB entry 3wqw",5.9 µM (active)
H-AQTFYVDG-OH,Kd,"protein: HIV-1 protease, PDB entry 2nxm",6.4 µM (active)
H-ATFYVA-OH,Kd,"protein: protease, tethered dimer, PDB entry 4eqj",2.52 µM (active)
H-AEVFYVDGA-OH,Kd,"protein: HIV-1 protease, PDB entry 2nxl",0.54 µM (active)
H-AETFYVD-OH,Kd,"protein: protease, tethered dimer, PDB entry 4ep2",4.43 µM (active)
CC[C@H](C)[C@H](NC(=O)[C@H](CCC(=O)O)NC(=O)[C@H](CCC(=O)O)NC(=O)[C@H](Cc1ccccc1)NC(=O)[C@H](CC(=O)O)NC(=O)CN)C(=O)N1CC=C[C@H]1C(=O)NCC(=O)N[C@@H](CCC(=O)O)C(=O)N[C@@H](Cc1ccc(O)cc1)C(=O)N[C@@H](C)C(=O)O (H-GDFEEI[ΔPro]GEYA-OH),Kd,"protein: thrombin alpha, PDB entry 1a3e",0.0035 µM (active)
CC(C)[C@H](NC(=O)[C@H](Cc1ccc(O)cc1)NC(=O)[C@H](CC(N)=O)NC(=O)CN)C(=O)N[C@H](C(=O)N[C@H](C(=O)N[C@@H](Cc1ccc(O[P+](O)(O)O)cc1)C(=O)N[C@@H](C)C(=O)O)[C@@H](C)O)C(C)C (H-GNYVVT[X1]A-OH),Kd,"protein: phosphotyrosine (pTyr) scaffold Fab, PDB entry 4jfx",0.36 µM (active)
COc1cc2c(c(OC)c1OC)C1=CCC(=O)C(=O)C=C1[C@@H](NC(C)=O)CC2,Kd,"protein: Bromodomain-containing protein 4, BRD4(1), PDB entry 4lys",46 µM (active)
COc1cc(/C=C/CO)ccc1O,Kd,"protein: Coniferyl alcohol 9-O-methyltransferase, PDB entry 4e70",5.26 µM (active)
CC(C)[C@H](NC(=O)[C@H](Cc1ccc(O)cc1)NC(=O)[C@H](CC(N)=O)NC(=O)CNC(=O)[C@@H](N)CCCCN)C(=O)N[C@H](C(=O)N[C@H](C(=O)N[C@H](C(=O)N[C@@H](Cc1cnc[nH]1)C(=O)O)[C@@H](C)O[P+](O)(O)O)[C@@H](C)O)C(C)C (H-KGNYVVT[Thr(P(OH)3+)]H-OH),Kd,"protein: phosphoserine/threonine (pSTAb) scaffold Fab, PDB entry 4jg1",0.232 µM (active)
CC(C)[C@H](NC(=O)[C@H](Cc1ccc(O)cc1)NC(=O)[C@H](CC(N)=O)NC(=O)CNC(=O)[C@@H](N)CCCCN)C(=O)N[C@H](C(=O)N[C@H](C(=O)N[C@@H](CO[P+](O)(O)O)C(=O)O)[C@@H](C)O)C(C)C,Kd,"protein: phosphoserine/threonine (pSTAb) scaffold Fab, PDB entry 4jg0",0.172 µM (active)
CC(C)[C@H](NC(=O)[C@H](Cc1ccc(O)cc1)NC(=O)[C@H](CC(N)=O)NC(=O)CNC(=O)[C@@H](N)CCCCN)C(=O)N[C@H](C(=O)N[C@H](C(=O)N[C@@H](CO[P+](O)(O)O)C(=O)N[C@@H](Cc1cnc[nH]1)C(=O)O)[C@@H](C)O)C(C)C,Kd,"protein: phosphoserine (pSAb) scaffold Fab, PDB entry 4jfz",0.071 µM (active)
C[C@@H]1O[C@@H](Oc2c(-c3ccc(O)c(O)c3)oc3cc(O)cc(O)c3c2=O)[C@H](O)[C@H](O)[C@H]1O,Kd,"protein: Ribosomal protein S6 kinase alpha-3, PDB entry 4gue",5.8 µM (active)
Cc1cc(=N)c2ccccc2n1CCCCCCCC/C=C/N1c2ccccc2C(N)=CC1C (configuration not stated),Kd,"protein: Chitinase A, PDB entry 3arp",0.07 µM (active)
CC1=CC(N)c2ccccc2N1CCCCCCCCCCN1c2ccccc2C(N)=CC1C (configuration not stated),Kd,"protein: Putative regulatory protein, PDB entry 3vw0",21.2 µM (active)
Cc1cc(=N)c2ccccc2n1CCCCCCCCCCN1c2ccccc2C(N)=CC1C (configuration not stated),Kd,"protein: Chitinase A(W275G mutant), PDB entry 3art",37 µM (active)
